# From PubChem BioAssay (EPA / NIEHS)
# The source made the active and inactive calls. Rule for the calls: active = hit-call score of the fitted dose curve at least 0.9, where 1 is the maximum; inactive = score below 0.9.
# Experiment: BSK_BF4T_SRB: Viability Assessment in the BioMAP Diversity Plus: BF4T Assay (AID 2284274)
# Settings: primary human bronchial epithelial cells with fibroblasts
# Protocol: BSK_BF4T is a cell-based, multiplexed-readout assay that uses bronchial epithelial cells and dermal fibroblasts, a human vascular primary cell, with measurements taken at 24 hours after chemical dosing in a microplate: 96-well plate.BSK_BF4T_SRB is an assay component measured in the BSK_BF4T assay. It measures 0.1% sulforhodamine related to cell death using Sulforhodamine staining technology.Data from the assay component BSK_BF4T_SRB was analyzed at the endpoint, BSK_BF4T_SRB, in the positive analysis fitting direction relative to DMSO as the negative control and baseline of activity. Using a type of viability reporter, gain or loss-of-signal activity can be used to understand protein changes. To generalize the intended target to other relatable targets, this assay endpoint is annotated to the 'cell morphology' intended target family, where the subfamily is 'cell conformation'.
# The levels of cell surface (or secreted, indicated by the prefix "s") biomarker endpoints were measured by ELISA. Overt cytotoxicity to cells in confluent adherent cultures (all systems other than the BT system) was assessed by measuring total protein levels using sulforhodamine B (SRB) staining in parallel cultures at the time of biomarker measurements, indicated as SRB endpoints. For proliferation assays for adherent cell types, individual cell types are cultured at sub-confluence and relative cell numbers quantified by SRB staining at time points optimized for each system (48 h: 3C and CASM3C systems; 72 h: BT and HDF3CGF systems; 96 h: SAg system). SRB was performed by staining cells with 0.1% SRB after fixation with 10% TCA and reading wells at 560 nm.Viability and proliferation of PBMC (T cells) was quantified by Alamar Blue reduction for the SAg and BT systems. For PBMC viability (referred to as PBMC Cytotoxicity within the assay endpoint names), cells were plated (75,000/well in a 96-well plate) and then chemical samples added for 1 h before addition of activators, SEB and TSST-1 (20 ng/mL final concentration each). Cells were incubated for 90 h. Then, Alamar Blue (20 uL/well) (Invitrogen, Cat DAL1100) was added for 6 h, and the plates were read with a fluorescence microplate reader at 546/580 nm (excitation/emission). For PBMC proliferation, cells were plated and activated as above but incubated for only 16 h prior to addition of Alamar Blue. Plates were read after 6 h.
row,Structure (SMILES),outcome
1,FC(F)(F)C(F)(C(F)(F)F)C(F)(F)C(F)(F)CC1CO1 (centres undefined),inactive
2,O=S(=O)(F)C(F)(F)C(F)(F)C(F)(F)C(F)(F)C(F)(F)C(F)(F)C(F)(F)C(F)(F)F,inactive
3,CC(O)C(F)(F)C(F)(F)F (centres undefined),inactive
4,OCC(F)(F)OC(F)(F)C(F)(F)OC(F)(F)CO,inactive
5,O=C(O)C=CC(F)(C(F)(F)F)C(F)(F)F,inactive
6,O=C(O)C(F)(F)C(F)(F)C(=O)O,inactive
7,COC(=O)C(F)(F)C(F)(F)OC(F)(C(F)(F)F)C(F)(F)OC(F)=C(F)F (centres undefined),inactive
8,O=C(O)C(F)(F)OC(F)(F)C(F)(F)OC(F)(F)C(=O)O,inactive
9,O=C(O)C(F)(OC(F)(F)C(F)(F)C(F)(F)F)C(F)(F)F (centres undefined),inactive
10,O=C(O)C(F)(F)OC(F)(F)C(F)(F)OC(F)(F)F,inactive
11,OCC(F)(F)OC(F)(F)C(F)(F)OC(F)(F)C(F)(F)OC(F)(F)F,inactive
12,NC(=O)C(F)(F)C(F)(F)F,inactive
13,OCC(F)(F)OC(F)(F)C(F)(F)OC(F)(F)C(F)(F)OC(F)(F)CO,inactive
14,C=CC(=O)OCC(F)(F)C(F)F,inactive
